The text below walks through data of PubChem BioAssay (NCI).

Among the test systems are T-47D breast; BT-549 breast; MDA-MB-435 melanoma; SW-620 colon; MCF7 breast; HCT-116 colon; HCC-2998 colon; KM12 colon.
Holding throughout (assay): NCI-60 one-dose screen, 48 h (100 = growth as untreated, 0 = no growth, -100 = all killed)
Holding throughout (conditions): 10 µM unless noted

Molecules are shown by their SMILES. The panel holds about 83,000 compounds, 20% with a hit somewhere; the sample as a whole holds those more often.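 Method: cells in 96-well plates; compound added at one concentration; 48 h incubation; percent growth measured; values under 10 scored active.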 Unmarked numbers belong to inactive results. The source made the active and inactive calls.

In the case of `CC1=C(C)C(=O)C(C(C)C2=C(C)C(=O)C(C)=C(C)C2=O)=C(C)C1=O`, the growth with T-47D breast is 91.6%; in the experiment on BT-549 breast it was 83.5%; with MDA-MB-435 melanoma it was 98.1%; in the experiment with SW-620 colon it was 107%; with MCF7 breast, 102%; in the experiment on HCT-116 colon, 71.2%. Besides, the results for the growth in the experiment on HCC-2998 colon and with KM12 colon were 23.4% and 88.8%, respectively.
On to `CC1C(=O)CCCC1=O`, for which the growth in the experiment with T-47D breast was 96.1%; with BT-549 breast, 104%; in the experiment with MDA-MB-435 melanoma, 105%; in the experiment on SW-620 colon, 113%; in the experiment on MCF7 breast, 95.8%; with HCT-116 colon, 113%. Also, the growth in the experiment on HCC-2998 colon was 109%; with KM12 colon it was 113%.
Consider `CC([C@H]1CCC2C3CCC4C[C@@H](N)CC[C@]4(C)C3CC[C@@]21C)N(C)C` (stereo partly drawn), for which the growth with T-47D breast was 55.9%; in the experiment on BT-549 breast, 80.1%; with MDA-MB-435 melanoma it was 0% (active); in the experiment on SW-620 colon it was 40.2%; in the experiment with MCF7 breast, 48.7%; in the experiment on HCT-116 colon, 27.9%. The results for the growth in the experiment with HCC-2998 colon and with KM12 colon were 80.1% and 51.3%, respectively.
On to `CCCCCCC(C(=O)OCC)(C(=O)OCC)C1CCCCCC1`, for which the growth in the experiment on T-47D breast is 91.9%; in the experiment with BT-549 breast it was 104%; in the experiment with MDA-MB-435 melanoma, 103%; in the experiment with SW-620 colon, 99.1%; in the experiment on MCF7 breast, 96.3%; in the experiment on HCT-116 colon, 99%. Further, the growth in the experiment with HCC-2998 colon is 100%; in the experiment on KM12 colon, 105%.
Consider `COc1ccc(C(O)(c2ccccc2)C(C(=O)O)c2ccccc2)cc1` (stereo not drawn), for which the growth in the experiment on T-47D breast was 86%; in the experiment on BT-549 breast it was 94.7%; with MDA-MB-435 melanoma, 117%; in the experiment with SW-620 colon, 107%; in the experiment with MCF7 breast it was 114%; in the experiment with HCT-116 colon, 97.2%. For the same molecule, the values for the growth in the experiment on HCC-2998 colon and in the experiment with KM12 colon were 102% and 93.9%, respectively.
Consider `O=C(NCCO)C(F)(F)F`, for which the growth in the experiment with T-47D breast was 95.8%; in the experiment with BT-549 breast it was 106%; in the experiment on MDA-MB-435 melanoma it was 108%; in the experiment on SW-620 colon, 105%; with MCF7 breast, 95.6%; with HCT-116 colon, 108%. Moreover, the growth in the experiment with HCC-2998 colon is 97%; in the experiment on KM12 colon, 107%.
`COCn1c(C(=O)OC)cc2oc(/C=C3/SC(=S)N(N)C3=O)cc21`: the growth in the experiment with T-47D breast is 94.4%; in the experiment on BT-549 breast, 80.8%; in the experiment with MDA-MB-435 melanoma, 94.9%; with SW-620 colon it was 97.6%; in the experiment on MCF7 breast it was 97%; in the experiment with HCT-116 colon it was 93.8%. In addition, the values for the growth in the experiment with HCC-2998 colon and with KM12 colon were 102% and 92.3%, respectively.
In the case of `CC(O)CN(CC(C)O)N(CC(C)O)CC(C)O` (stereo not drawn), the growth in the experiment with T-47D breast was 105%; with BT-549 breast, 94.9%; with MDA-MB-435 melanoma, 104%; in the experiment with SW-620 colon, 104%; in the experiment with MCF7 breast, 101%; in the experiment on HCT-116 colon, 102%. Further, the growth was 107% with HCC-2998 colon and 109% in the experiment with KM12 colon.
Consider `CCCCCCCCCCCCCCCCNC(=S)N/N=C/c1ccc(O)cc1O`, for which the growth is 89.6% in the experiment on T-47D breast; 83.5% with BT-549 breast; 75.2% with MDA-MB-435 melanoma; 66.7% in the experiment with SW-620 colon; 79.1% in the experiment on MCF7 breast; 51.8% in the experiment on HCT-116 colon. Moreover, the growth was 86.9% with HCC-2998 colon and 71.8% in the experiment with KM12 colon.
`COc1ccc(Cn2cc3c(c2-c2ccccc2)CCc2cnoc2-3)cc1N`: the growth is 37.2% in the experiment on T-47D breast; 36.2% with BT-549 breast; -27.9% (active) in the experiment with MDA-MB-435 melanoma; 23.5% in the experiment with SW-620 colon; 16% in the experiment with MCF7 breast; 9.53% (active) with HCT-116 colon. The growth was -1.21% (active) in the experiment on HCC-2998 colon and 6.52% (active) in the experiment on KM12 colon.
For `Nc1cc(N)c2nc(-c3ccccc3)c(NCCc3ccc(Cl)c(Cl)c3)nc2c1`, the growth was -11.5% (active) in the experiment on T-47D breast; -70.4% (active) in the experiment with BT-549 breast; -88.2% (active) in the experiment with MDA-MB-435 melanoma; -86.7% (active) in the experiment on SW-620 colon; -2.91% (active) with MCF7 breast; -90.8% (active) in the experiment on HCT-116 colon. The growth is -94.9% (active) in the experiment with HCC-2998 colon and -83.4% (active) in the experiment with KM12 colon.
As to `C=CCC(CCC(CC=C)C(=O)OCC)C(=O)OCC` (stereo not drawn), the growth was 105% with T-47D breast; 96.3% in the experiment with BT-549 breast; 104% with MDA-MB-435 melanoma; 103% with SW-620 colon; 89.6% in the experiment on MCF7 breast; 100% with HCT-116 colon. The results for the growth in the experiment on HCC-2998 colon and in the experiment with KM12 colon were 113% and 99.8%, respectively.
As for `Nc1cc(N)c2nc(NCCc3ccc(Cl)c(Cl)c3)cnc2c1`, the growth in the experiment on T-47D breast was -27.2% (active); in the experiment with BT-549 breast, 96.6%; in the experiment with MDA-MB-435 melanoma, -50% (active); in the experiment on SW-620 colon it was 51.3%; in the experiment on MCF7 breast it was -43.5% (active); with HCT-116 colon it was -42.5% (active). For the same molecule, the growth with HCC-2998 colon was 44.7%; with KM12 colon, 35.6%.
For `COc1cccc2c1n([O-])c1cccc(OC)c1[n+]2=O`, the growth in the experiment on T-47D breast is 50.2%; in the experiment on BT-549 breast, 71.5%; in the experiment with MDA-MB-435 melanoma, 91.5%; in the experiment on SW-620 colon, 68%; in the experiment with MCF7 breast it was 36.9%; in the experiment on HCT-116 colon, 48.5%. The growth is -4.2% (active) in the experiment on HCC-2998 colon and 73.3% in the experiment with KM12 colon.
Take `CCCCCCCCC/C(=N\NC(=O)c1ccncc1)c1ccc(O)c(O)c1O`: the growth is 33.7% in the experiment on T-47D breast; 38.8% in the experiment on BT-549 breast; 53% in the experiment with MDA-MB-435 melanoma; 43.1% in the experiment on SW-620 colon; 21.4% in the experiment on MCF7 breast; 26.7% in the experiment with HCT-116 colon. The growth in the experiment with HCC-2998 colon is 33.3%; with KM12 colon, 22.4%.
As for `COc1ccc(/C=C/C(=O)/C=C/c2cc3ccccc3[nH]c2=O)cc1`, the growth in the experiment with T-47D breast was 57.1%; in the experiment with BT-549 breast it was 64.9%; with MDA-MB-435 melanoma, 13.6%; in the experiment with SW-620 colon, 36.4%; with MCF7 breast, 14.5%; in the experiment with HCT-116 colon, -30.8% (active). The results for the growth in the experiment with HCC-2998 colon and in the experiment on KM12 colon were 96.7% and 27.6%, respectively.
